Each structure is given as a SMILES string. Several values for one entry are separate records, joined by “and”; a condition that tells them apart may be missing. Identical values can stand only once. This is part of a sample that, as a whole, favours compounds with a hit. Of some 83,000 tested, about 20% had one in any assay.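 A percent growth of 40 corresponds to 60% growth inhibition; 0 means no net growth; -100 means all cells died. Active threshold: below 10.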 A number with no mark means an inactive call. Activity calls are given as the source filed them.

The results in this text go back to PubChem BioAssay (NCI).

The experiment relates to MDA-MB-468 breast. Nature of the experiment: NCI-60 one-dose screen, 48 h (100 = growth as untreated, 0 = no growth, -100 = all killed). To be noted: 10 µM unless noted.
In the case of `COc1cccc(CCC(=O)c2cc3c(N)c(C(=O)Nc4ccccc4)sc3nc2C)c1`, the growth was 25.2%. For `COc1ccc(C2=C(c3cc(OC)c(OC)c(OC)c3)C(=O)CC2)cc1`, the growth was 4.52% (active).

Consider `COC(=O)/C(=C\c1c(C)[nH]c2ccccc12)S(=O)(=O)c1ccccc1`, for which the growth is 23.4%. As for `Cc1nn(-c2nc3ccccc3[nH]2)c2c1C(c1ccc(O)cc1)CC(=O)N2` (centres undefined), the figure is 92.8%; as for `Cc1ccc(S(=O)(=O)n2cc(CNc3ccc(N4CCOCC4=O)cc3)c3ccccc32)cc1`, -9.46% (active). As to `O=C(Nc1ccc(Cl)c(C(F)(F)F)c1)Nc1ccc(-c2cccnc2)cc1N1CCC(CO)CC1`, the growth is 12.6%. Consider `Cc1ccc(C)c(NC(=O)c2sc3c(=O)[nH]cnc3c2C)c1`, for which the growth was 67.2%. Under `O=[P@@]1(c2ccccc2)O[C@H](COCc2ccccc2)[C@@H](OCc2ccccc2)[C@H](OCc2ccccc2)[C@H]1O` stands 21.3%; under `COc1ccc(NC(=O)C(=O)c2c[nH]c3ccc(F)cc23)cc1`, 95.3%; under `NC(N)=Nc1ccc(Oc2cccc(NC(N)=Nc3ccc(I)cc3F)c2)cc1`, 35.5%. Consider `Cc1ccc(NS(=O)(=O)c2ccc(C)cc2)cc1`, for which the growth was 94.4% and 87.3%.

For the compound `CCn1nc(-c2ccc(C(=O)OC)cc2)nc2c(=O)n(C)c(=O)nc1-2`, the growth is 82%. For `Cc1ccc(-n2nc3c(c(C#N)c2=O)CC(c2ccccc2Cl)C([N+](=O)[O-])=C3O)cc1` (centres undefined), the growth was 114%. As for `COc1cc(/C=C/c2ccccc2)cc(OC)c1`, the growth is 103%. For `CCn1c(-c2nonc2N)nc2c(C#CC(C)(C)O)ncc(OC[C@H]3CCCNC3)c21`, the growth was 31.5%.

Take `Cc1cc(-c2ccccc2)nc2ccccc12`: the growth was 100%.

On to `Cc1cc(=O)oc2c1ccc1oc(C(=O)c3ccccc3)c(C)c12`, for which the growth was 76.1%.

On to `O=C1c2ccccc2C(=O)N1c1ccccc1`, for which the growth was 108%. Under `COc1cccc(C(=O)OCCn2nc3c4c(cccc42)C(=O)c2ccccc2-3)c1O` stands 24.9%. Under `COc1ccc(OC2=CC(=O)c3ccc(C)nc3C2=O)cc1` stands 86.2%; under `CCC(CC)(N(CC(=O)O)CC(=O)O)C(CC)(CC)N(CC(=O)O)CC(=O)O`, 127%; under `CCCCCCc1cc2cc(-c3csc(/C=C/c4ccccc4)n3)c(=O)oc2cc1O`, -21.1% (active). Consider `Cc1ccc(CSCc2ccc(C(=O)NC3CC3)o2)cc1`, for which the growth is 49.2%. Regarding `Cc1ccc([N+](=O)[O-])cc1NC(=O)Nc1cccc(F)c1`, the growth is 26.9%.
